CHT allo act = allosterically activates the human high affinity choline transporter | Q9GZV3 | 310,000 compounds, 0.49% hits | CHT-expressing cells, membrane potential dye, choline EC20; stronger effect = higher value; LV-AA mutant CHT in HEK293 cells | B-score at 10 µM;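 active = initial fluorescence not abnormally high and integrated response B-score, plate-corrected, over 3 SD above library mean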
MEKK2wt PB1 HTS = raises or lowers MEK5 binding to wildtype human MEKK2 PB1 domain; Q9Y2U5; bead flow cytometry, Alexa488-MEK5 binding to MEKK2 WT; actives lie on both sides; binding response (% of control), % at 10 µM; 290,000 compounds, 1.1% hits; in the data active = binding response below about 67% or above about 130%
MEKK2mut PB1 HTS = signal of MEK5 binding to mutant human MEKK2 PB1 domain. bead flow cytometry, Alexa488-MEK5 binding to MEKK2 mutant. percent response, % at 10 µM. 290,000 compounds, 0.35% hits. AID 1530; in the data active = percent response above about 24%, passing the limit was not always enough
MEKK3 PB1 HTS = modulators (inhibitors or enhancers) of MEK5 binding to human MEKK3 PB1 domain. 290,000 compounds, 1.4% hits. AID 1529. binding response (% of control), % at 10 µM. Q99759. bead-based flow cytometry, Alexa488-MEK5 binding to MEKK3; actives lie on both sides; 0 = blocked by unlabeled MEK5, 100 = vehicle;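 active = binding response more than 3 SD above or below the average of its plate-row segment, actives on both sides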;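 note: Alexa488 bead fluorescence after subtracting the streptavidin-only scavenger bead signal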
Target sequence (Q99759 whole entry, looked up, the tested form may be a part): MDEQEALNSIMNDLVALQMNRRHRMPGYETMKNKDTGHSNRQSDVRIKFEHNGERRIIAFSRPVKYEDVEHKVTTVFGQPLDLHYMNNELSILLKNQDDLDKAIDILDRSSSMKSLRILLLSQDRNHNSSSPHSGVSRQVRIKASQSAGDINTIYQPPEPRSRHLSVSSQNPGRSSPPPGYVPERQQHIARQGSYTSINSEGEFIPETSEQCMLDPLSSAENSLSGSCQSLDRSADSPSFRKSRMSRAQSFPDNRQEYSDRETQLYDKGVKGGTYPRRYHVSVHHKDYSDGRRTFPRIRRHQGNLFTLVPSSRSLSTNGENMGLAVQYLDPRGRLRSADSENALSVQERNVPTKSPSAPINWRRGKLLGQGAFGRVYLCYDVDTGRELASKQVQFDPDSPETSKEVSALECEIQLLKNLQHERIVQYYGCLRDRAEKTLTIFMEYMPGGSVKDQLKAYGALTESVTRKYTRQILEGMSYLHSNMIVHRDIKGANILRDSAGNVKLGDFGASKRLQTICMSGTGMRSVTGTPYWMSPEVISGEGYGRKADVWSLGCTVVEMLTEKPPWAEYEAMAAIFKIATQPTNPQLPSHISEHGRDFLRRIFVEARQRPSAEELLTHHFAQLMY
Mot1-301 SUMO = blocks SUMOylation pathway, rescuing yeast Mot1-301 growth; growth rescue, % at 18.8 µM; S. cerevisiae Mot1-301 growth rescue, ATP luminescence, 38.5C; percent above DMSO median, 100 means doubled; AID 2716; 320,000 compounds, 1% hits;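 active = every valid replicate shows activation above 250% relative to neutral control wells; inactive = the rest, any valid replicate at or below 250%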;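 note: OY570 slx delta 5 strain wells were the positive control but not used for scaling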
CHT block = human CHT choline transport inhibition; Q9GZV3; CHT-expressing cells, membrane potential dye, choline response; stronger effect = lower value; B-score at 10 µM; 310,000 compounds, 0.86% hits; AID 488975;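 active = B-score over 3 SD under the library average, and starting fluorescence ratio not unusually high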;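 note: choline stimulus applied at its EC90 after an EC20 pre-addition; B-score computed on integrated fluorescence ratio after choline addition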
MEKK2wt confirm = raises or lowers MEK5 binding to wildtype human MEKK2, retest; 5,900 compounds, 2.4% hits; bead flow cytometry, Alexa488-MEK5 binding to MEKK2 WT; actives lie on both sides; shares compounds with MEKK3 PB1 HTS; binding response (% of control), % at 10 µM; in the data active = binding response below about 16% or above about 210%; inactive = in between
MEKK2mut-MEK5 = signal of MEK5 binding to mutant human MEKK2, retest. bead flow cytometry, Alexa488-MEK5 binding to MEKK2 mutant. 5,900 compounds, 2% hits. percent response, % at 10 µM. shares compounds with MEKK3 PB1 HTS. AID 1893; in the data active = percent response mostly above about 71%, no sharp cut-off; inactive = mostly below about 38%;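 note: higher means compound restores mutant binding toward wildtype level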
MEKK3 confirm = MEKK3-MEK5 PB1 inhibition, single concentration confirmation; bead flow cytometry, Alexa488-MEK5 binding to MEKK3; stronger effect = lower value; 5,900 compounds, 1.8% hits; binding response (% of control), % at 10 µM; shares compounds with MEKK3 PB1 HTS;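 active = binding response below 72% of control, or above a set upper limit, though filed actives all read lower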;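 note: 100% = DMSO only wells and 0% = binding blocked by excess unlabeled MEK5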
Active calls of the source: *; i = inactive; / = no result given; [ ] = remark or other dose. Sampled rows, rich in hits. Any-hit rate of the full collection: about 4.1%.

SMILES | CHT allo act | MEKK2wt PB1 HTS | MEKK2mut PB1 HTS | MEKK3 PB1 HTS | Mot1-301 SUMO | CHT block | MEKK2wt confirm | MEKK2mut-MEK5 | MEKK3 confirm
CCC(C)NC(=O)CCn1c(=O)c2cccn2c2ccc(F)cc21 (centres undefined) | i | 106 | 7 | 106 | -8 | i | / | / | /
Cc1ccc(CN2CCSc3ccc(C(=O)NCCCN4CCOCC4)cc32)cc1 | i | 125 | 9 | 107 | 22 | i | / | / | /
CN(C)CCCN(C(=O)COc1ccc(Cl)cc1)c1nc2c(F)cccc2s1 | i | 162* | 33 | 103 | / | i | 161 | 40 | 112
CC1CCCN(CCCNC(=O)c2ccc(NC(=O)C3=CSCCO3)cc2)C1 (centres undefined) | i | 111 | 4 | 103 | 101 | i | / | / | /
COC(=O)/C=C1\S/C(=N/N=C/c2ccccc2)NC1=O | i | 107 | 1 | 139* | / | i | 94 | -5 | 97
O=C(COC(=O)CCC(=O)c1ccc(F)cc1)NCc1ccco1 | i | 87 | -8 | 74*[inhibitor] | -7 | i | 102 | -5 | 101
Cc1ccc(-c2nn(C)c(=O)c3ccccc23)cc1CNC(=O)NC1CCCCC1 | i | 102 | 4 | 106 | 370 | i | / | / | /
Cc1n[nH]c(C)c1CCCCOc1ccccc1F | i | 109 | 13 | 109 | -7 | i | / | / | /
CCOC(=O)c1cc[nH]c1CC(=O)NC | i | 99 | 7 | 106 | 2 | i | / | / | /
COc1ccc(-c2nc(C#N)c(NCC3CCCO3)o2)cc1 (centres undefined) | i | 113 | 12 | 111 | -1 | i | / | / | /
CNC(=O)N(O)C1N(NC(=O)Nc2cccc3ccccc23)C(=S)SC1(C)C (centres undefined) | i | 105 | 1 | 132* | -12 | i | 101 | 3 | 100
CCOC(=O)/C(C#N)=C/c1cc2ccccc2nc1N1CCOCC1 | i | 100 | 0 | 66*[inhibitor] | 3 | i | 96 | -9 | 98
CN1CCN(c2nc(-c3ccccc3)nc(-c3ccccc3)c2C#N)CC1 | i | 146* | 22 | 116 | 9 | i | 122 | 10 | 100
[O-]/C(=C(\C(=S)NCc1ccccc1)[n+]1ccccc1)c1ccc(Cl)s1 | i | 81 | -3 | 74*[inhibitor] | 12 | i | 102 | -3 | 102
O=C(Nc1ccc(Cc2ccc(NC(=O)C3CC3)c(O)c2)cc1O)C1CC1 | i | 119 | 6 | 127* | 34 | i | 113 | 7 | 103
Cc1cc(Cl)ccc1N(CC(=O)N=Nc1c(O)[nH]c2ccccc12)S(C)(=O)=O | i | 94 | -3 | 100 | 21 | i | / | / | /
CCOc1ccc(CNCc2ccc(C(=O)O)cc2)cc1OC | i | 102 | 3 | 101 | 24 | i | / | / | /
COCCNC(=O)CN(c1cc(Cl)ccc1OC)S(=O)(=O)c1ccc(C)c([N+](=O)[O-])c1 | i | 104 | 0 | 128* | 131 | i | 12*[inhibitor] | -29 | 71*
NS(=O)(=O)c1c(Sc2ccccc2C(=O)O)ccc2ccccc12 | i | 105 | 2 | 109 | -11 | i | / | / | /
Cc1cccc(Nc2nnc(-c3ccc(C(=O)N4C[C@H]5C[C@H](C4)c4cccc(=O)n4C5)cc3)c3ccccc23)c1 | i | 90 | -13 | 96 | -9 | i | / | / | /
O=C(Nc1nonc1NC(=O)C1CCCCC1)C1CCCCC1 | i | 100 | 3 | 105 | -9 | i | / | / | /
CC(C)CC(=O)c1c[nH]c(C(=O)NCc2ccc(F)cc2)c1 | i | 106 | 8 | 102 | 6 | i | / | / | /
C#CCOCCOCCOCCNc1nc(N2CCN(C(=O)[C@H]([C@@H](C)CC)n3cc([C@@H](N)Cc4ccc(O)cc4)nn3)CC2)nc(N2CCN(C(=O)[C@H](Cc3ccc(O)cc3)n3cc([C@@H](N)CC(C)C)nn3)CC2)n1 | i | 181* | 50 | 114 | -3 | i | 118 | 8 | 101
CCOC(=O)c1nc(C)n(-c2cc(OC)c(Cl)cc2Cl)n1 | i | 108 | -1 | 114 | 333 | i | / | / | /
